77 compounds from PubChem BioAssay AID651707 (NMMLSC, 2012) can be followed below.

Screen size: about 2,300 compounds; about 170 (7.4%) were called active.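 The calls were made as follows: active = over 5% cells positive for green fluorescent reporter, or over 2% positive for both it and APC stain; inactive = the rest, inconclusive results apart.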 Only a sample is shown.

The assay is described as follows: fluorescent artefacts in myeloid progenitor cells – cell-based, flow cytometry, GFP/APC, Cherry Pick01, artefact control for AML myeloid differentiation project, confirmation (AID 651707).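 As to double positive: share of cells both GFP positive and bound by Mac1 APC antibody.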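 As to fluorescence response: range taken on the double positive population between DMSO and positive control.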 Particulars: ER-HoxA9 myeloid progenitors, no estrogen, GFP autofluorescence flow cytometry, stronger effect = higher value; double positive: measured here: double positive GFP/APC population; fluorescence response: vehicle wells 0%, positive control 100%. Background: In flow cytometry, cells or beads pass a laser one at a time.
Consider `CCN(CC)C(=O)CSC(Nc1cccc(F)c1)=C(C#N)C#N`, for which the fluorescence response was 7.7% (active).
Same read-out and setting: the value for `COc1cccc(NC(=S)NCc2ccccn2)c1` was 0.3% (inactive); that for `CN(C(=O)c1cccc([N+](=O)[O-])c1)c1ccccc1C(=O)NCc1ccccc1` was 0.4% (inactive).
On to `COc1ccc(-c2ccc(OC(=O)NC3CCS(=O)(=O)C3)cc2)cc1` (stereo unspecified), for which the double positive is 0.4% and the fluorescence response was 0.7% (inactive).
Take `CC(=O)Nc1ccc(S(=O)(=O)Nc2ccc(N3CCCCC3)cc2)cc1`: the double positive was found to be 10.5% and the fluorescence response is 10.5% (active).
For `O=C(CN(c1ccccc1)S(=O)(=O)c1ccc(Cl)cc1)Nc1ccccc1C(=O)N1CCCC1`, the fluorescence response is 0% (inactive).
Regarding `CC(=O)Nc1ccc(S(=O)(=O)Nc2ccc(N3CCOCC3)c(F)c2)cc1`, the double positive was found to be 0.2% and the fluorescence response was 0.8% (inactive).
As for `CN(C(=O)CSc1nnc(C2CC2)n1C)C1CCCc2ccccc21` (stereo unspecified), the fluorescence response is 0% (inactive).
With `COc1ccc2nc(N3CCN(C(=O)c4ccc([N+](=O)[O-])o4)CC3)sc2c1`, the fluorescence response was 0% (inactive).
Consider `COc1ccc(C(C(=O)NCc2ccccc2)n2c(=O)c(-c3ccccc3)nc3ccccc32)cc1` (stereo unspecified), for which the fluorescence response was 0.7% (inactive).
For the compound `Cc1cc(C)c(S(=O)(=O)NCC2CCC(C(=O)NCc3ccc4c(c3)OCO4)CC2)c(C)c1` (stereo unspecified), the fluorescence response is 0.2% (inactive).
`CSc1nnc(-c2ccncc2)n1CCCN1CCCC1=O`: the fluorescence response is 0% (inactive).
In the case of `CCC1CCCCN1CCCNC(=O)Cn1nc(-c2ccccc2)ccc1=O` (stereo unspecified), the fluorescence response is 0% (inactive).
For `COc1cccc(NC(=O)[C@H](Cc2c[nH]c3ccccc23)NC(=O)[C@@H]2Cc3ccccc3CN2)c1`, the fluorescence response was 0.6% (inactive).
On the same count and under the same terms, the value for `O=C(Nc1cccc(-c2nc3ncccc3o2)c1)c1ccco1` was 0.2% (inactive); that for `Cc1ccc(-c2nc(C#N)c(NCCCn3ccnc3)o2)cc1` was 0.3% (inactive); that for `CCc1noc(C)c1C(=O)Nc1nc(-c2ccccc2)cs1` was 1% (inactive).
As to `CC1(C)CC(=O)C2=C(C1)Nc1cc(C(=O)c3ccccc3)ccc1NC2c1ccccn1` (stereo unspecified), the fluorescence response was 0.4% (inactive).
On to `Cc1ccc(C(=O)NC2CCCC(C)C2C)cc1S(=O)(=O)N1CCCCC1` (stereo unspecified), for which the fluorescence response is 0% (inactive).
Turning to `CCCCSc1nc2c(c(=O)n1CC)SC(C)C2` (stereo unspecified), the fluorescence response was 0% (inactive).
With `CC(=O)N1c2ccc(S(=O)(=O)N3CCCC(C(=O)Nc4cccc(F)c4)C3)cc2CC1C` (stereo unspecified), the fluorescence response is 0% (inactive).
Take `CNC[C@H]1Oc2c(NC(=O)C3CCCCC3)cccc2C(=O)N([C@H](C)CO)C[C@@H]1C`: the fluorescence response is 0% (inactive).
Still for that read-out and setting: the value for `CCOC(=O)C(C(=O)OCC)C(C#N)c1ccccc1` (stereo unspecified) was 0% (inactive); that for `O[C@H]1C[C@H](c2ccc(Cl)cc2)N(Cc2cccs2)C[C@@H]1n1cc(C2CC2)nn1` was 0.5% (inactive).
As for `CNc1nc(=O)n(C2CCCO2)cc1C` (stereo unspecified), the fluorescence response is 0% (inactive).
Regarding `Cc1nn(-c2ncccn2)c2c1C(=O)CC(C)(C)C2Br` (stereo unspecified), the fluorescence response was 0% (inactive).
For the compound `Cc1cccc(-n2c(SCC(=O)Nc3cccc(S(=O)(=O)NC4=NCCCCC4)c3)nc3ccccc3c2=O)c1C`, the fluorescence response was 0% (inactive).
Take `CC(C)CC(COCc1ccc(Cl)cc1)N1CCN(C(=O)c2ccc(C(F)(F)F)cc2)CCC1=O` (stereo unspecified): the fluorescence response is 0% (inactive).
`Cc1ccc(Nc2cc(C)nc3c(C)ccc([N+](=O)[O-])c23)cc1`: the fluorescence response is 6.7% (active).
Same read-out and setting: the figure for `Nc1ccc2nc3c(=O)[nH]c(=S)[nH]c3nc2c1` is 0% (inactive); for `Cc1cc(C)n(C(=O)c2ccc(C)c(S(=O)(=O)N3CCOCC3)c2)n1` it is 2.3% (inactive); for `Cn1c2ccccc2c2cc(/C=C(\NC(=O)c3ccccc3)C(=O)NCC(=O)O)ccc21` it is 0% (inactive).
Regarding `CCOC(=O)CC(=O)CSc1nc(-c2ccccc2)cc(-c2ccc(Cl)cc2)c1C#N`, the fluorescence response is 0% (inactive).
Regarding `COc1cc(/C=C(\C#N)c2nc3ccccc3[nH]2)ccc1O`, the fluorescence response was 36.7% (active).
As to `CCOC(=O)c1c(-c2cccc(C)c2)csc1NC(=O)c1c(-c2ccccc2)noc1C`, the fluorescence response is 0% (inactive).
The same measure, in the same setting: the value for `COc1ccc(C(=O)N(Cc2ccccc2)c2ccc(C)cc2)cc1S(=O)(=O)N1CCOCC1` was 1.5% (inactive).
The same measure, in the same setting: the figure for `COc1cc(/C=C2/SC(=S)N(Cc3ccccc3)C2=O)cc(OC)c1O` is 97.2% (active); for `COc1ccc(N(CC(=O)NC2CCCCCCC2)S(=O)(=O)c2c(C)nn(C)c2C)cc1` it is 0% (inactive).
Still for that read-out and setting: the value for `Cc1ccc(OS(=O)Nc2cccc3nccnc23)cc1` (stereo unspecified) was 0% (inactive); that for `CC1=C(C(N)=O)C(c2ccc3c(c2)OCO3)n2nc(-c3cccc(C)c3)nc2N1` (stereo unspecified) was 0% (inactive).
For `Cc1cc(NC(=O)CSc2nc(C(C)C)nc3sc4c(c23)CCC(C)C4)no1` (stereo unspecified), the fluorescence response is 1.4% (inactive).
Turning to `COc1ccccc1CNC(=O)c1cc(-c2cc(Cl)ccc2C)n[nH]1`, the fluorescence response is 0% (inactive).
The same measure, in the same setting: the value for `O=c1oc2ccccc2cc1-c1csc(Nc2ccc(O)cc2)n1` was 55.3% (active).
Regarding `COC(=O)CN(c1cccc(C(C)=O)c1)S(C)(=O)=O`, the fluorescence response is 0% (inactive).
For the compound `O[C@H]1CN(Cc2cccs2)[C@@H](c2ccc(Cl)cc2)C[C@@H]1n1cc(C2CC2)nn1`, the fluorescence response was 0% (inactive).
Consider `COc1ccccc1NC(=O)c1cc(Cl)nnc1Cl`, for which the fluorescence response is 0.6% (inactive).
For `CCCC(=O)Nc1c(O)c2ccccc2[nH]c1=O`, the fluorescence response was 0% (inactive).
As to `CC(C)c1nc2ccc(C(=O)O)cc2[nH]1`, the double positive is 0.4% and the fluorescence response was 0.4% (inactive).
In the case of `Cc1ccc(C)c(S(=O)(=O)N2CCN(c3ncnc4sccc34)CC2)c1`, the fluorescence response is 0% (inactive).
For the compound `Nc1nc(Nc2ccccc2F)nc(NC2CCCCC2)c1[N+](=O)[O-]`, the fluorescence response was 0% (inactive).
As to `Cc1ccc2c(c1)C1C[N+](C)(CC(=O)c3ccccc3)CCC1N2C(=O)c1ccccc1Cl` (stereo unspecified), the fluorescence response was 0% (inactive).
Turning to `O=C(Cn1cc(-c2nnnn2-c2ccc(Cl)cc2)c(=O)c2ccccc21)c1ccccc1`, the fluorescence response was 0% (inactive).
The same measure, in the same setting: the value for `COc1ccccc1N1CCN(C(=O)c2cc(-c3ccc(Br)cc3)on2)CC1` was 0.3% (inactive).
For `CCN(CC)CC(=O)c1c[nH]c2ccc(OC)cc12`, the fluorescence response was 0.3% (inactive).
On to `Cc1ccc2nc(-c3ccccn3)cc(C(=O)Nc3ccc4c(c3)OCO4)c2c1`, for which the fluorescence response was 0% (inactive).
Regarding `Cc1c(C(=O)OCC(=O)N(CCC#N)c2ccccc2)oc2c1ccc1ccccc12`, the fluorescence response is 0% (inactive).
On to `O=C(CN1C(=O)NC(Cc2c[nH]c3ccccc23)C1=O)Nc1ccccc1C(F)(F)F` (stereo unspecified), for which the fluorescence response was 0% (inactive).
On to `O=C(NCC1CCCCC1)NCC1CCCCC1`, for which the fluorescence response was 0.2% (inactive).
Consider `Clc1ccc(-c2nnc(SCc3nc4ccccc4s3)o2)cc1`, for which the fluorescence response is 0% (inactive).
As to `O=C1c2ccccc2C(=O)N1Cc1cc(-c2ccccc2Cl)no1`, the fluorescence response was 0% (inactive).
Regarding `CCOC(=O)c1c(-c2ccccc2)oc2ccc(OCC(=O)NN)cc12`, the fluorescence response was 0% (inactive).
As to `CC(CNc1ccc([N+](=O)[O-])cc1)NC(=O)c1ccccc1Br` (stereo unspecified), the fluorescence response was 0.4% (inactive).
As to `COc1ccc(C2CC(c3cccc(OC)c3)=NN2c2ccc(S(N)(=O)=O)cc2)cc1` (stereo unspecified), the fluorescence response was 0.5% (inactive).
For the compound `CC1CCCC(NC(=O)CN2CCN(Cc3ccc(Cl)cc3)C2=O)C1C` (stereo unspecified), the fluorescence response was 0% (inactive).
Same read-out and setting: the value for `CCc1c(C)sc(NC(=O)c2cccs2)c1C(N)=O` was 0% (inactive).
For `CC#CC[N+](C)(C)CCCCCC`, the fluorescence response was 0% (inactive).
Regarding `COc1ccc(S(=O)(=O)N2CCC(C(=O)N3CCc4ccccc4C3)CC2)cc1OC`, the fluorescence response is 0% (inactive).
As for `Cc1cccc(OCC(O)CN2CCN(CCN3C(=O)c4cccc5cccc(c45)C3=O)CC2)c1C` (stereo unspecified), the fluorescence response was 0% (inactive).
Take `Cc1ccc(-n2nc3cc(C)c(NC(=O)c4cccnc4)cc3n2)cc1`: the fluorescence response is 4.7% (inactive).
As to `O=C(NCCN=C1NS(=O)(=O)c2ccccc21)c1ccc(S(=O)(=O)N2CCOCC2)cc1`, the fluorescence response is 4.3% (inactive).
Take `CC(C)CNC(=O)COC(=O)/C=C/c1ccccc1[N+](=O)[O-]`: the fluorescence response is 0% (inactive).
With `CCN(CC)c1ccc(/C=N/NC(=O)CNC(=O)c2cccs2)cc1`, the fluorescence response is 0% (inactive).
Take `Cc1cc(C)c(-c2csc(NC(=O)CCCc3nc4ccccc4c(=O)[nH]3)n2)c(C)c1`: the fluorescence response is 2.2% (inactive).
Regarding `CC(C)OC(=O)CN1C(=O)C(=O)c2ccccc21`, the fluorescence response was 0.5% (inactive).
Turning to `CC(C)C(=O)N1CCN(c2nc(-c3ccccc3)c3c(c2C#N)CC(C)(C)OC3)CC1`, the fluorescence response was 0% (inactive).
In the case of `COCCCn1c(=O)/c(=C/c2ccccc2OC(C)C)s/c1=C(\C#N)C(=O)Nc1ccc(C(=O)O)cc1`, the fluorescence response was 0% (inactive).
As for `O=C(Nc1ccccc1N1CCN(c2ccccc2)CC1)c1cccc(F)c1`, the fluorescence response is 0% (inactive).
